{"source": "PubChem BioAssay (NCATS)", "note": "Results filed as inconclusive are left out. Active and inactive are the calls of the source. The call rests on the fitted dose curve; in most records, active means well fitted inhibition curve with a large enough effect; inconclusive means small, poorly fitted or top-dose-only effect; inactive means flat fitted curve, though single readings scatter.", "data": [{"test_system": "HACAT", "experiment": "qHTS assay to identify novel small-molecules to repurpose for Merkel cell carcinoma treatment (AID 1296009); further: nearly all actives have a fitted effect of over 60% in size", "details": "MCC and control cell lines, CellTiter-Glo viability, 72 h; at 44.8 µM (top of the series) unless noted", "procedure,_shortened": "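Cell viability, measured as CellTiter-Glo luminescence, was normalized between DMSO and no-cell wells. The cells had been exposed to 8- or 11-point compound dilutions for 72 hr at 37 degree celsius.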", "values": [{"smiles": "C[C@]12CCC[C@](C)(C(=O)O)C1CCC13C=C(CO)C(CCC12)C3", "note": "(stereo partly drawn)", "outcome": "inactive"}, {"smiles": "O=C(c1ccc(C#Cc2cccc(F)c2)cn1)N1CC2CC2C1", "note": "(stereo not drawn)", "outcome": "inactive"}, {"smiles": "C[C@H]1[C@H](C)CC[C@]2(C(=O)O)CC[C@]3(C)C(=CC[C@@H]4[C@@]5(C)C[C@@H](O)[C@H](O)[C@@](C)(CO)[C@@H]5CC[C@]43C)[C@H]12", "outcome": "inactive"}, {"smiles": "C/C=C/C=C/C(CC(=O)O)Nc1ccc(C=O)cc1", "note": "(stereo not drawn)", "outcome": "inactive"}, {"smiles": "C[C@@H]1O[C@@H](O[C@H]2[C@H](OC(=O)[C@]34CCC(C)(C)C[C@H]3C3=CCC5[C@@]6(C)C[C@H](O)[C@H](O[C@@H]7O[C@H](CO)[C@@H](O[C@@H]8O[C@H](CO)[C@@H](O)[C@H](O)[C@H]8O)[C@H](O)[C@H]7O)[C@@](C)(CO)C6[C@H](O)C[C@@]5(C)[C@]3(C)C[C@H]4O)OC[C@H](O)[C@@H]2O)[C@H](O)[C@H](O)[C@H]1O[C@@H]1OC[C@@H](O)[C@H](O[C@@H]2OC[C@](O)(CO)[C@H]2O)[C@H]1O", "note": "(stereo partly drawn)", "outcome": "inactive [at 9.27 µM]"}, {"smiles": "CC(C)(O)c1ccc2c(c1)C(=O)CC1[C@](C)(CO)CCC[C@]21C", "note": "(stereo partly drawn)", "outcome": "inactive"}, {"smiles": "CC(=O)C1CCC2(C)C3=C(CCC12C)C1(C)CCC(=O)C(C)(C)C1CC3", "note": "(stereo not drawn)", "outcome": "inactive"}, {"smiles": "C[C@@H]1C/C=C/C=C\\C=C\\C=C\\[C@H](O[C@@H]2O[C@H](C)[C@@H](O)[C@H](N)[C@@H]2O)C[C@@H]2O[C@](O)(C[C@@H](O)C[C@H]3O[C@@H]3/C=C/C(=O)O1)C[C@H](O)[C@H]2C(=O)O", "outcome": "inactive [at 17.4 µM]"}, {"smiles": "COC(=O)C[C@@H]1C(C(=O)O)=CO[C@@H](O[C@@H]2O[C@H](CO)[C@@H](O)[C@H](O)[C@H]2O)/C1=C\\COC(=O)/C=C\\c1ccccc1", "outcome": "inactive [at 17.4 µM]"}, {"smiles": "CC1CCC2C(C(=O)O)=CC3C(O)C(C)(C)CC123", "note": "(stereo not drawn)", "outcome": "inactive"}, {"smiles": "CC(C)(O)/C=C1/C(=O)C(C)(C)C(=O)C(C)(C)C1(O)O[C@@H]1O[C@H](COC(=O)c2cc(O)c(O)c(O)c2)[C@@H](O)[C@H](O)[C@H]1O", "note": "(stereo partly drawn)", "outcome": "inactive [at 17.4 µM]"}, {"smiles": "Cc1cc(O)c(C(C)C)cc1O[C@@H]1O[C@H](CO)[C@@H](O)[C@H](O)[C@H]1O", "outcome": "inactive"}, {"smiles": "O=C1CC(c2ccc([N+](=O)[O-])cc2)=NN1c1ccccc1", "outcome": "inactive"}, {"smiles": "C=C1[C@H]2[C@H](O[C@@H]3O[C@H](COC(=O)/C=C/c4cc(OC)c(O)c(OC)c4)[C@@H](O)[C@H](O)[C@H]3O)OC=C(C(=O)O)[C@H]2C[C@@H]1O", "outcome": "inactive [at 17.4 µM]"}, {"smiles": "C/C=C(\\C)C(=O)OC[C@H]1O[C@H](O[C@H]2O[C@H](CO)[C@@H](OC(=O)/C(C)=C/C)[C@H](O)[C@H]2O[C@@H]2O[C@H](CO)[C@@H](O)[C@H](O)[C@H]2O)[C@H](O[C@@H]2O[C@H](CO)[C@@H](O)[C@H](O)[C@H]2O)[C@@H](O)[C@@H]1O", "outcome": "inactive [at 9.27 µM]"}, {"smiles": "CN1CC[C@@H](NC(=O)Nc2ccc(C#N)cc2)C[C@@H]1c1nc2ccccc2[nH]1", "outcome": "inactive"}, {"smiles": "O=C(O)c1cc(O[C@@H]2O[C@H](CO[C@@H]3OC[C@@H](O)[C@H](O)[C@H]3O)[C@@H](O)[C@H](O)[C@H]2O)c2ccccc2c1O", "outcome": "inactive [at 17.4 µM]"}, {"smiles": "O=c1ccn(C2OC(CO)C(O)C2O)c(=O)[nH]1", "note": "(stereo not drawn)", "outcome": "inactive"}, {"smiles": "Clc1ccc(CN[C@H]2CCN(c3ncc(Br)cn3)C2)c(Cl)c1", "outcome": "inactive"}, {"smiles": "C=C1C(=O)OC2/C=C(\\C)CC/C=C(\\C(=O)O)CC/C=C(\\C)CCC12", "note": "(stereo not drawn)", "outcome": "inactive"}, {"smiles": "C=CC1(C)C=C2C(=O)CC3C(C)(C)CCCC3(C(=O)O)C2(O)CC1", "note": "(stereo not drawn)", "outcome": "inactive"}, {"smiles": "COc1c(C)c2c(c(O)c1C/C=C(\\C)CC/C=C(\\C)CCC(=O)O)C(=O)OC2", "outcome": "inactive"}, {"smiles": "CNC(=O)COC(=O)NCCC1CCN(c2cccc(C)n2)CC1", "outcome": "inactive"}, {"smiles": "Cc1nn(C)c(COc2ccc(N3CCN(S(=O)(=O)N(C)C)CC3)cc2)c1-c1cccc2c(CCCOc3cccc4ccccc34)c(C(=O)O)n(CCN3CCOCC3)c12", "outcome": "inactive"}, {"smiles": "CCCCS(=O)(=O)Nc1ncnc(OCCOc2ncc(Br)cn2)c1-c1ccc(Br)cc1", "outcome": "inactive"}, {"smiles": "C[C@H]1C[C@H]2[C@@H]3CCC4=CC(=O)C=C[C@]4(C)[C@@]3(F)[C@@H](O)C[C@]2(C)[C@@]1(O)C(=O)COP(=O)(O)O", "outcome": "inactive"}, {"smiles": "CC(C)(O)c1ccc2c(c1)C(O)CC1C(C)(C(=O)O)CCCC21C", "note": "(stereo not drawn)", "outcome": "inactive"}, {"smiles": "COc1cc(CCc2ccccc2)c(C(=O)O)c2c1CC(C(C)(C)O)O2", "note": "(stereo not drawn)", "outcome": "inactive"}]}]}
